These results are taken from PubChem BioAssay (NCI).

Some test systems named below: DU-145 prostate; K-562 leukemia; MALME-3M melanoma; MDA-MB-231 breast; RXF 393 renal; SF-268 CNS; SF-295 CNS; SF-539 CNS; UACC-257 melanoma; M14 melanoma; HCT-15 colon; HT29 colon; SNB-75 CNS; SNB-19 CNS; U251 CNS; PC-3 prostate; SK-MEL-5 melanoma; UACC-62 melanoma; LOX IMVI melanoma; SK-MEL-28 melanoma.
What all share (experiment): NCI-60 one-dose screen, 48 h (100 = growth as untreated, 0 = no growth, -100 = all killed)
Details in all cases: 10 µM unless noted

Structures are written as SMILES. This is part of a sample that, as a whole, favours compounds with a hit. Of some 83,000 tested, about 20% had one in any assay.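 Assay: single dose, 48 h. Readout: percent growth (0 = no net growth; negative = cell death). Active: <10.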 A number with no mark means an inactive call. Active and inactive are the calls of the source.

Turning to `CCOc1ccc([C@@H]2[C@@H](Oc3ccccc3)C(=O)N2c2cc(OC)c(OC)c(OC)c2)cc1`, the growth was 12.5% in the experiment with DU-145 prostate; 6.3% (active) in the experiment on K-562 leukemia; 71.8% in the experiment with MALME-3M melanoma; 10.1% with MDA-MB-231 breast; 14.1% in the experiment with RXF 393 renal; 33.9% in the experiment on SF-268 CNS. The growth was 13.1% with SF-295 CNS; -12.9% (active) in the experiment on SF-539 CNS; 73.7% in the experiment with UACC-257 melanoma; 4.74% (active) with M14 melanoma; 10.8% in the experiment on HCT-15 colon; 5.82% (active) in the experiment with HT29 colon. Also, the growth with SNB-75 CNS is 65.6%; in the experiment with SNB-19 CNS, 35.4%; with U251 CNS it was 21.7%; in the experiment with PC-3 prostate, 25.6%; in the experiment with SK-MEL-5 melanoma, -18.7% (active); with UACC-62 melanoma, 26%. The results for the growth in the experiment on LOX IMVI melanoma and in the experiment on SK-MEL-28 melanoma were 26.7% and 64.8%, respectively.
In the case of `COc1cc(C2CC(c3cccc(Nc4ccnc5cc(Cl)ccc45)c3)=NN2c2ccccc2)cc(OC)c1OC` (stereo not given), the growth in the experiment on DU-145 prostate was 68.9%; with K-562 leukemia it was 14%; in the experiment on MALME-3M melanoma, 64.3%; with MDA-MB-231 breast, 77.7%; in the experiment with RXF 393 renal, 93.1%; with SF-268 CNS, 63.2%. Further, the growth was 31.5% in the experiment on SF-295 CNS; 80.7% with SF-539 CNS; 80.1% in the experiment with UACC-257 melanoma; 34.7% with M14 melanoma; 67.1% in the experiment with HCT-15 colon; 59.7% in the experiment with HT29 colon. The growth in the experiment with SNB-75 CNS was 79.2%; in the experiment on SNB-19 CNS, 90.9%; in the experiment with U251 CNS, 78.8%; in the experiment with PC-3 prostate it was 55.2%; with SK-MEL-5 melanoma, 62.1%; with UACC-62 melanoma, 9.18% (active). Also, the growth in the experiment with LOX IMVI melanoma was 46.1%; in the experiment with SK-MEL-28 melanoma it was 67.2%.
For the molecule `COc1ccc(-c2nsc3c2NC(=O)CC3c2cccc(F)c2)cc1` (stereo not given), the growth in the experiment on DU-145 prostate was 53.7%; in the experiment on K-562 leukemia it was 13.9%; with MALME-3M melanoma, 42.7%; in the experiment with MDA-MB-231 breast, 44.7%; with RXF 393 renal, 50.9%; in the experiment with SF-268 CNS it was 62%. Moreover, the growth in the experiment on SF-295 CNS was 61.5%; with SF-539 CNS, 54.7%; with UACC-257 melanoma, 65.7%; with M14 melanoma, 32.6%; in the experiment with HCT-15 colon it was 23%; with HT29 colon it was 10.4%. In addition, the growth in the experiment with SNB-75 CNS is 68.5%; in the experiment on SNB-19 CNS, 82.7%; with U251 CNS, 45.6%; in the experiment on PC-3 prostate it was 49.4%; in the experiment on SK-MEL-5 melanoma, 32.5%; with UACC-62 melanoma, 48.5%. Also, the growth with LOX IMVI melanoma is 50.9%; in the experiment on SK-MEL-28 melanoma, 65.4%.
`O=C(CCc1nc2sc3c(c2c(=O)[nH]1)CCC3)NCc1cn(-c2ccccc2)nc1-c1ccccc1`: the growth is 48.7% in the experiment with DU-145 prostate; 84.6% in the experiment with K-562 leukemia; 47.7% in the experiment with MALME-3M melanoma; 11.4% with MDA-MB-231 breast; 48.8% in the experiment on RXF 393 renal; 65.3% in the experiment on SF-268 CNS. Besides, the growth with SF-295 CNS is 46.2%; with SF-539 CNS it was 83.3%; in the experiment on UACC-257 melanoma, 98.5%; in the experiment on M14 melanoma, 74.5%; in the experiment with HCT-15 colon, 86%; with HT29 colon, 83.3%. Besides, the growth in the experiment with SNB-75 CNS was -59% (active); in the experiment with SNB-19 CNS, 49.8%; in the experiment with U251 CNS, 44%; in the experiment on PC-3 prostate it was 29.9%; in the experiment on SK-MEL-5 melanoma, 72.5%; in the experiment on UACC-62 melanoma it was 88.6%. For the same molecule, the growth in the experiment with LOX IMVI melanoma is 44%; in the experiment on SK-MEL-28 melanoma, 79.1%.
As for `O=C(CI)NCCNc1cccc2c(S(=O)(=O)O)cccc12`, the growth is 96.3% in the experiment with DU-145 prostate; 110% in the experiment with K-562 leukemia; 103% in the experiment with MALME-3M melanoma; 93.5% with MDA-MB-231 breast; 101% with RXF 393 renal; 93.3% in the experiment with SF-268 CNS. Also, the growth in the experiment on SF-295 CNS was 98.5%; in the experiment on SF-539 CNS, 105%; with UACC-257 melanoma, 108%; in the experiment on M14 melanoma it was 98.4%; in the experiment on HCT-15 colon, 98.6%; in the experiment with HT29 colon, 110%. The growth is 96.9% with SNB-75 CNS; 89.7% with SNB-19 CNS; 105% in the experiment with U251 CNS; 102% in the experiment on PC-3 prostate; 99.6% in the experiment on SK-MEL-5 melanoma; 89.5% with UACC-62 melanoma. Moreover, the growth in the experiment with LOX IMVI melanoma is 103%; in the experiment with SK-MEL-28 melanoma, 106%.
Regarding `COC(=O)C(C)NC1=C(Cl)C(=O)C(NC(C)C(=O)OC)=C(Cl)C1=O` (stereo not given), the growth in the experiment with DU-145 prostate is 101%; in the experiment with K-562 leukemia it was 109%; with MALME-3M melanoma it was 72.2%; in the experiment with MDA-MB-231 breast, 94.6%; in the experiment on RXF 393 renal it was 101%; in the experiment on SF-268 CNS it was 102%. The growth is 99% with SF-295 CNS; 107% in the experiment on SF-539 CNS; 86.4% in the experiment on UACC-257 melanoma; 103% with M14 melanoma; 92.6% in the experiment on HCT-15 colon; 98.2% in the experiment on HT29 colon. Moreover, the growth with SNB-75 CNS is 86%; with SNB-19 CNS, 94%; in the experiment with U251 CNS, 98%; with PC-3 prostate it was 92%; with SK-MEL-5 melanoma, 79.2%; in the experiment with UACC-62 melanoma, 99.8%. For the same molecule, the growth in the experiment with LOX IMVI melanoma was 91.1%; with SK-MEL-28 melanoma, 111%.
For the molecule `O=c1cc(-c2ccc3c(c2)OCCO3)oc2cc(Cl)ccc12`, the growth in the experiment on DU-145 prostate is 25.6%; with K-562 leukemia it was 35.1%; with MALME-3M melanoma it was -16.3% (active); in the experiment with MDA-MB-231 breast, 27.3%; with RXF 393 renal, 55.6%; in the experiment with SF-268 CNS, 21.1%. Moreover, the growth in the experiment on SF-295 CNS is 19.6%; with SF-539 CNS it was -32.7% (active); in the experiment with UACC-257 melanoma, 52.8%; in the experiment on M14 melanoma it was 60.6%; with HCT-15 colon, 74.5%; in the experiment on HT29 colon, -16.8% (active). Moreover, the growth was -38.5% (active) in the experiment with SNB-75 CNS; 30.3% in the experiment with SNB-19 CNS; 4.26% (active) with U251 CNS; 43.3% with PC-3 prostate; 76.3% with SK-MEL-5 melanoma; 65.1% in the experiment with UACC-62 melanoma. Moreover, the growth was 32.1% with LOX IMVI melanoma and 21.4% in the experiment on SK-MEL-28 melanoma.
